Here are results for 17 compounds from ChEMBL document CHEMBL1961873, “Compounds: GSK PKIS; Assays: Nanosyn kinase panel” (2012).

SMILES strings stand for the structures.

Test [1] deals with Mitogen-activated protein kinase kinase kinase kinase 4 (Homo sapiens) (UniProt O95819). The note with it: at 1 µM.
Test [2] deals with Dual specificity mitogen-activated protein kinase kinase 1 (Homo sapiens) (UniProt Q02750). Particulars: at 0.1 µM.
Test [3] shares this target. Particulars: at 1 µM.
Test [4] concerns the target Misshapen-like kinase 1 (Homo sapiens) (UniProt Q8N4C8). The note with it: at 0.1 µM.
For test [5] the target is unchanged. The note with it: at 1 µM.
Test [6] concerns the target T1, Serine/threonine-protein kinase 4 (Homo sapiens) (UniProt Q13043).
T1 sequence (whole entry): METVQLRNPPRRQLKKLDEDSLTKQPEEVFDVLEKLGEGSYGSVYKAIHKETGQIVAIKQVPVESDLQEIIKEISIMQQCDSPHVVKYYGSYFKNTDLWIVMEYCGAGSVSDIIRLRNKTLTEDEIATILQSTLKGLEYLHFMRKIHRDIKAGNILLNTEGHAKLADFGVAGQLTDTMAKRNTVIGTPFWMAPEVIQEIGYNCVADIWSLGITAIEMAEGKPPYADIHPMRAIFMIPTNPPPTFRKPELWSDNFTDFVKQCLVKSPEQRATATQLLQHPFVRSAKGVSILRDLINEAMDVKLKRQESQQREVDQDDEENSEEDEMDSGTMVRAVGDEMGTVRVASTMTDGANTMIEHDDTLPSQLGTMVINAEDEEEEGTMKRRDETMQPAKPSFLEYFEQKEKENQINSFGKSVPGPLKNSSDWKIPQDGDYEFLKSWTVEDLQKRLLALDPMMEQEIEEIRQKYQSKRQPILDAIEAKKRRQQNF
The note with it: at 0.1 µM.

Test [7] addresses T1, Serine/threonine-protein kinase 4 (Homo sapiens). Particulars: at 1 µM.
Test [8] deals with T2, Serine/threonine-protein kinase 3 (Homo sapiens) (UniProt Q13188).
T2 sequence (whole entry): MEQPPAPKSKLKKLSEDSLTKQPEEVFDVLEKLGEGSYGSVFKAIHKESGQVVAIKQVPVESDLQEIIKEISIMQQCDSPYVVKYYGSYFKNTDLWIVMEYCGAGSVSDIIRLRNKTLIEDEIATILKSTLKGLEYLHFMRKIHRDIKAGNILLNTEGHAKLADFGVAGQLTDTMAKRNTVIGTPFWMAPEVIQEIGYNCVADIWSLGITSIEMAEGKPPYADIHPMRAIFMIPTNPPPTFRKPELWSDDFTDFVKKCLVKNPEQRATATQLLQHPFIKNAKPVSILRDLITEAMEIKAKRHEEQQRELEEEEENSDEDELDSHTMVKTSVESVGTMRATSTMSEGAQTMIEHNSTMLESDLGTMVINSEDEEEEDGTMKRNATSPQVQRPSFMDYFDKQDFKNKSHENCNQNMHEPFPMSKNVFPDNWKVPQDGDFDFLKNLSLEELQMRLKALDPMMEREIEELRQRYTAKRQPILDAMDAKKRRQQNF
Particulars: at 0.1 µM.

For test [9], the target named is T2, Serine/threonine-protein kinase 3 (Homo sapiens). Particulars: at 1 µM.
Test [10] has as its target Serine/threonine-protein kinase 26 (Homo sapiens) (UniProt Q9P289). The note with it: at 0.1 µM.

What is called inhibition is the change of the read-out against control, counted positive when it falls.

Serine/threonine-protein kinase 26 (Homo sapiens), sequence (Q9P289 2-416 limits assumed): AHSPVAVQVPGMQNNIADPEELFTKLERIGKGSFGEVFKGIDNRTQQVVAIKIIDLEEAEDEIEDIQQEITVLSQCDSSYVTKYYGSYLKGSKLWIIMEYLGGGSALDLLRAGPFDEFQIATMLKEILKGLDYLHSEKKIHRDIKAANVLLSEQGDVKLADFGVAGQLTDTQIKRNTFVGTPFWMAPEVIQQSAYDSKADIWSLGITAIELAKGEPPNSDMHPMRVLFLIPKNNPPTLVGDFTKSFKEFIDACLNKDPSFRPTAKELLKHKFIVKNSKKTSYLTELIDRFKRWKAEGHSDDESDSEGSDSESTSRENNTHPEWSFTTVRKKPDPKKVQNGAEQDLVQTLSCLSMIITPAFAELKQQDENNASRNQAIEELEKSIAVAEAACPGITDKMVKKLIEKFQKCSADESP
Misshapen-like kinase 1 (Homo sapiens), sequence (Q8N4C8 whole entry, looked up): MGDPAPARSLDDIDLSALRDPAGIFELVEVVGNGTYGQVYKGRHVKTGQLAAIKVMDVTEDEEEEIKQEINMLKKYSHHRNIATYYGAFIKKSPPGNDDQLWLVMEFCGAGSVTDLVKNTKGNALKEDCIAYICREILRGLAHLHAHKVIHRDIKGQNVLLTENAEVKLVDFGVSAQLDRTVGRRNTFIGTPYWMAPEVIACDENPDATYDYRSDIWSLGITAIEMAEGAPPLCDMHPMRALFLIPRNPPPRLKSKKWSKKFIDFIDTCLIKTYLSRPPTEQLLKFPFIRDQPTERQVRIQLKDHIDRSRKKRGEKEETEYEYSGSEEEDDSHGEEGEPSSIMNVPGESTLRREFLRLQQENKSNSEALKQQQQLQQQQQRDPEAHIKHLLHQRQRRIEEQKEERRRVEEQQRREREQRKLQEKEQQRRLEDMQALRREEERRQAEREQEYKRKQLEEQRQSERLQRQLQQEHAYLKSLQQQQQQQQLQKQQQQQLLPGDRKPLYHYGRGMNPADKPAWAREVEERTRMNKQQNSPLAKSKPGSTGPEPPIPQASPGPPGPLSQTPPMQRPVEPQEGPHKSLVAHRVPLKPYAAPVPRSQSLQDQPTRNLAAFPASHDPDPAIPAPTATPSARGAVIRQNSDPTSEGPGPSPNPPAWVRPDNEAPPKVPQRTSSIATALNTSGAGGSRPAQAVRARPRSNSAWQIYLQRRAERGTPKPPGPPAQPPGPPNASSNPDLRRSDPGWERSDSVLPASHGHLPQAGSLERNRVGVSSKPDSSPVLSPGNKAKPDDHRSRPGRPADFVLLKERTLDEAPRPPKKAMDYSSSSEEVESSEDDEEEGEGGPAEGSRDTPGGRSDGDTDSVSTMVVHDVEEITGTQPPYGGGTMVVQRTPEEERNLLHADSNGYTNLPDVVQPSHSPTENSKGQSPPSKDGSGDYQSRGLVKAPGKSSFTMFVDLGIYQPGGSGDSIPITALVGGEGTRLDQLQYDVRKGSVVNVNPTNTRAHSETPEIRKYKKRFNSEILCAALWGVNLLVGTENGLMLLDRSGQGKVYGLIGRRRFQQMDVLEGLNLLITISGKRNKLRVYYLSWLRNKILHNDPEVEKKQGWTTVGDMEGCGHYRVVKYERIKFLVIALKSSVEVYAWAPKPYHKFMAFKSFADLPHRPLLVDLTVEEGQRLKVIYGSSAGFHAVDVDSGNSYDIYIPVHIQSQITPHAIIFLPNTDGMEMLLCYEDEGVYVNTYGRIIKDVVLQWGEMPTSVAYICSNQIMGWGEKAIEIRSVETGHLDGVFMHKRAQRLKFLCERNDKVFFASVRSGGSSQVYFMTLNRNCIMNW
Mitogen-activated protein kinase kinase kinase kinase 4 (Homo sapiens), sequence (O95819 2-1239 limits assumed): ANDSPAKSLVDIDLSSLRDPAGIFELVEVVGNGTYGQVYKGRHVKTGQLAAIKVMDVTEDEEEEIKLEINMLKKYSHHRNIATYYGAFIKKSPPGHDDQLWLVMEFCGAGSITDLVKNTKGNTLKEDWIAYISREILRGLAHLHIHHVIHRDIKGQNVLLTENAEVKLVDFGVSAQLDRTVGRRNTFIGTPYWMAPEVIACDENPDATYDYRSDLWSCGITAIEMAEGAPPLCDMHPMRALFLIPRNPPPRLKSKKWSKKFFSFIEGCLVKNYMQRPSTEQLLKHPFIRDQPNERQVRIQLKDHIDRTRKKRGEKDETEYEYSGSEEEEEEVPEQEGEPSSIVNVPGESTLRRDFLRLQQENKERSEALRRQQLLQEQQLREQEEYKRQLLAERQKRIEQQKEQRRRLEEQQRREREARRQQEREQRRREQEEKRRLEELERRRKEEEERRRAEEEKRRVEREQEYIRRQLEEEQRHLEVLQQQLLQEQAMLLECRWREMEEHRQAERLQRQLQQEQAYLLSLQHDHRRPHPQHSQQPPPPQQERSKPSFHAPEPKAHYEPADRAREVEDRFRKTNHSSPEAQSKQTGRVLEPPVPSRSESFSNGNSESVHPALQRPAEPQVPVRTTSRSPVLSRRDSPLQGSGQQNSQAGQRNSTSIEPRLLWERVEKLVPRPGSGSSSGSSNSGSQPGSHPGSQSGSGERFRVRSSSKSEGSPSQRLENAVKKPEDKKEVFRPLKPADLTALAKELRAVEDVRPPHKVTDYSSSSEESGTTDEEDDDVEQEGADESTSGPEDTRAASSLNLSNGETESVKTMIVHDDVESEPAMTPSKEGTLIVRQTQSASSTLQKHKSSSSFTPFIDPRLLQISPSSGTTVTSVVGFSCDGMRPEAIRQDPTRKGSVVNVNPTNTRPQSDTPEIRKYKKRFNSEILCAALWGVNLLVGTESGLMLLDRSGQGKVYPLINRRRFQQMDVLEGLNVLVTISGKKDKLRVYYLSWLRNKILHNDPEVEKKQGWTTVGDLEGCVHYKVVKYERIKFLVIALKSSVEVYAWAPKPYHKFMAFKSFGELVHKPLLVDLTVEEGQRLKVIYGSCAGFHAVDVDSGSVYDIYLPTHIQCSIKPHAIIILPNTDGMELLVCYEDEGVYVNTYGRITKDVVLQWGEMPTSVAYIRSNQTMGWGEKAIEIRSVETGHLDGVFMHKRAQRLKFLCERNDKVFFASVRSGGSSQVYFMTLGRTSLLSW
Dual specificity mitogen-activated protein kinase kinase 1 (Homo sapiens), sequence (Q02750 whole entry): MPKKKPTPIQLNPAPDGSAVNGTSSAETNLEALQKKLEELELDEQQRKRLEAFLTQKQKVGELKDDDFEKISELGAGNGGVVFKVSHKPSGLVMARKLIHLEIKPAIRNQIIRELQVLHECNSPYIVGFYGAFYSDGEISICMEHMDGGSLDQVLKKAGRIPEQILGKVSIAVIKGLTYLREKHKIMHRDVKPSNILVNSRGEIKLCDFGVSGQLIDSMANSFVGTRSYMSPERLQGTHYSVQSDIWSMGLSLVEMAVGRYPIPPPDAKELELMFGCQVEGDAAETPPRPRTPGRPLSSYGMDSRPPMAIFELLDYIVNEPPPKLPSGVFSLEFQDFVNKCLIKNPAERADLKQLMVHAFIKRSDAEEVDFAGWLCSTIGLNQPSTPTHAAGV

Regarding `COc1cc2ncnc(Nc3ccc4c(cnn4Cc4ccccc4)c3)c2cc1OC`, the inhibition in [1] worked out at 9.55%; in test [2], 3.32%; in test [3], 2.12%; in test [4], 7.38%; in test [5], 9.64%; in test [6], 3.42%. The inhibition in [7] was 7.03%; in [8], 2.19%; in [9] it was 5.68%; in test [10] it was -0.63%.
On to `NS(=O)(=O)c1ccc(-c2cc3ccncc3cc2OCc2ccccc2)cc1`, for which the inhibition was 6.71% in [1]; 4.49% in [2]; 3.72% in [3]; 2.78% in [4]; 5.92% in test [5]; 5.08% in test [6]. For the same compound, the inhibition is 7.76% in test [7], 5.7% in test [8], 5.97% in test [9] and 0.92% in test [10].
Turning to `COc1cccc(-n2ncc3c(N/N=C/c4ccc(C)cc4)ncnc32)c1`, the inhibition worked out at 21% in test [1]; 4.05% in [2]; 3.78% in [3]; 7.18% in [4]; 16.1% in test [5]; 5.34% in test [6]. The inhibition in test [7] was 13.2%; in test [8], 6.16%; in test [9] it was 11.4%; in [10], -1.81%.
In the case of `ON=C1CCc2cc(-c3nc(C4CCNCC4)[nH]c3-c3ccncc3)ccc21`, the inhibition in [1] was 21.5%; in [2], 0.2%; in test [3], 2.1%; in [4] it was 4.01%; in test [5], 18.4%; in test [6], 2.4%. For the same compound, the inhibition in [7] is 3.87%; in test [8], 1.63%; in test [9], 2.8%; in test [10], 0.5%.
Turning to `O=C1Nc2ccc(-c3cccnc3)cc2C1=Cc1cc(Br)c(O)c(Br)c1`, the inhibition in test [1] was 91.6%; in test [2] it was 4.59%; in test [3], 5.62%; in [4], 45%; in test [5], 81.6%; in [6] it was 9.98%. Also, the inhibition was 39.6% in [7], 10.3% in test [8], 37.3% in [9] and 9.93% in test [10].
For the compound `NS(=O)(=O)c1ccc(N/N=C2\C(=O)Nc3ccc(Cl)cc32)cc1`, the inhibition stood at 75.5% in [1]; 5.27% in [2]; 5.11% in test [3]; 18.5% in test [4]; 65.7% in [5]; 21.2% in test [6]. Moreover, the inhibition in test [7] amounted to 67.5%; in test [8], 16.8%; in [9], 56.9%; in test [10], 1.38%.
Take `Cc1ccc(NC(=O)CC2CC2)cc1-c1ccc(C(=O)NCC2CC2)cc1`: the inhibition amounted to 9.33% in test [1]; 3.69% in test [2]; 2.73% in test [3]; 2.74% in [4]; 5.47% in test [5]; 5.3% in [6]. The inhibition in [7] worked out at 8.01%; in [8] it was 4.49%; in test [9] it was 5.72%; in test [10] it was 0.36%.
`FC(F)(F)c1ccc(-c2nn3ncccc3c2-c2ccnc(Nc3ccc4c(c3)OCCO4)n2)cc1`: the inhibition in test [1] was 12%; in test [2] it was 1.64%; in test [3], -1.13%; in test [4] it was 2.9%; in test [5] it was 11.5%; in test [6], 3.87%. Also, the inhibition was determined as 7.46% in test [7], 4.21% in test [8], 8.12% in [9] and 6.19% in test [10].
As for `COC(=O)Nc1nc2cc(Oc3ccc(NC(=O)Nc4cccc(Br)c4)cc3)ccc2[nH]1`, the inhibition is 5.51% in test [1]; 5.03% in [2]; 4% in [3]; 4.61% in [4]; 5.66% in [5]; 3.52% in [6]. Further, the inhibition turned out to be 2.71% in test [7], 3.41% in test [8], 3.92% in [9] and 0.49% in test [10].
On to `O=C(Nc1ccc(Oc2ccc3[nH]c(NC(=O)c4ccco4)nc3c2)cc1)Nc1cc(C(F)(F)F)ccc1F`, for which the inhibition in test [1] was 5.1%; in test [2] it was 0.55%; in [3], 1.24%; in test [4] it was 0.49%; in test [5] it was -0.52%; in test [6], -0.01%. In addition, the inhibition in [7] was 0.17%; in test [8], -1.13%; in [9] it was -0.98%; in test [10], 0.66%.
In the case of `COC(=O)c1ccc2c(c1)C(=Cc1cc(Br)c(O)c(Br)c1)C(=O)N2`, the inhibition in test [1] is 84.7%; in test [2], 3.31%; in test [3], 5.79%; in [4], 26.4%; in test [5], 75.2%; in test [6] it was 3.54%. Further, the inhibition in test [7] amounted to 19%; in [8], 4.78%; in test [9], 19.5%; in test [10], 1.49%.
Consider `CCCN1CCCC(c2ccc(Nc3nc(Nc4cc(F)ccc4C(N)=O)c4cc[nH]c4n3)c(OC)c2)C1` (stereo not given), for which the inhibition was 80.8% in test [1]; 9.59% in test [2]; 33.4% in test [3]; 28.3% in test [4]; 71.7% in test [5]; 10.2% in [6]. Also, the inhibition in test [7] is 41%; in test [8], 6.09%; in test [9] it was 10.6%; in [10], -1.66%.
Turning to `CS(=O)(=O)Nc1cccc(-c2ccc3c(NC(=O)C4CC4)n[nH]c3c2)c1`, the inhibition stood at 6.35% in [1]; 0.37% in test [2]; 0.96% in [3]; 1.34% in test [4]; 6.69% in [5]; 3.33% in [6]. Further, the inhibition in test [7] is 4.09%; in [8], 3.45%; in test [9], 4.09%; in test [10], -3.32%.
Take `Oc1cccc(-c2nc(-c3ccccc3)[nH]c2-c2ccncc2)c1`: the inhibition in test [1] came to 11.6%; in [2] it was 5.08%; in [3], 4.94%; in test [4], 5.57%; in [5] it was 8.96%; in [6], 5.39%. In addition, the inhibition in test [7] was determined as 8.96%; in test [8], 5.44%; in [9], 7.6%; in [10], 0.83%.
As to `COc1cc2ncn(-c3cc(OCc4ccccc4S(C)(=O)=O)c(C#N)s3)c2cc1OC`, the inhibition in test [1] worked out at 90.5%; in test [2], 3.78%; in [3], 7.23%; in test [4], 43.7%; in [5] it was 83.5%; in test [6] it was 22.3%. Also, the inhibition in [7] was 66.4%; in [8], 17.3%; in [9] it was 51.5%; in [10], -1.33%.
Regarding `c1ccc(Nc2ncc(-c3ccccc3)o2)cc1`, the inhibition is 25.9% in [1]; 5.07% in [2]; 4.19% in test [3]; 6.17% in test [4]; 19% in test [5]; 2.36% in test [6]. Further, the inhibition is 4.87% in test [7], 4.89% in test [8], 6.36% in test [9] and -1.38% in test [10].
Turning to `CN(C)C(=O)O[C@@H]1CN[C@@H](C#Cc2cc3ncnc(Nc4ccc(OCc5cccc(F)c5)c(Cl)c4)c3s2)C1`, the inhibition in test [1] is 6.27%; in test [2], -0.21%; in test [3], 0.83%; in test [4], 2.49%; in test [5], 6.17%; in test [6] it was -1.32%. For the same compound, the inhibition in [7] was 0.53%; in test [8], -2.45%; in [9], -0.68%; in test [10] it was 0.14%.
